# Data reported in the supplement of paper PMC6555819.
# Assays:
# Assay in all cases: PBM binding z-score (relative to random genomic background probes); higher = stronger binding; sequences stand for … in GC…GCGATTGACAGCGTAGAATGAAGG
# [1] = test system: RARb homodimer (NR concentration 270 nM)
# Outline: (§1)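 Binding buffer was PBS pH 7.4 with 2% milk, 0.02% Triton X-100, 1 mM DTT, 0.2 mg/mL BSA and 0.4 mg/ml salmon testes DNA. In it, ligand-free nuclear receptor dimers were incubated 1 h on custom Agilent 4×180K protein-binding microarrays carrying double-stranded probes. Antibodies against each partner (one per run) detected binding, and z-scores were calculated against random background probes after regression normalization of scanned fluorescence.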
# [2] = test system: RARg:RXRa (NR concentration 270 nM, RXRa partner concentration 90 nM)
# Outline: as §1
# [3] = test system: RARg homodimer (NR concentration 270 nM)
# Outline: as §1
# [4] = test system: RXRa DBDmut IVT, anti-RXR (DBD mutation: RXRa K156A/R161A, NR concentration 90 nM)
# Outline: as §1
# [5] = test system: RXRa homodimer (NR concentration 180 nM)
# Outline: as §1
# [6] = test system: THRa:RXRa (NR concentration 90 nM, RXRa partner concentration 90 nM)
# Outline: as §1
# [7] = test system: THRa homodimer (NR concentration 90 nM)
# Outline: as §1
# [8] = test system: VDR homodimer (NR concentration 270 nM)
# Outline: as §1
Sequence,PBM binding z-score [1],PBM binding z-score [2],PBM binding z-score [3],PBM binding z-score [4],PBM binding z-score [5],PBM binding z-score [6],PBM binding z-score [7],PBM binding z-score [8]
CCTAGCAGGCCCATCTGGGTCACTCAAGGCTTGA,1.64,0.5,0.267,-1.2,0.768,2.23,0.0226,-0.0686
TTACCTAGGTGAAAGGTCGTTGATGCACGCCTTG,2.24,3.56,1.38,0.705,4.66,3.15,0.624,1.19
CCTTACGGGTCACGGACAGGTTATAGCATTTGGA,3.42,6.84,5.39,1.99,6.76,3.59,0.532,1.16
CCTTACGGGTCAAGGTTATAGTACGGGTGGTACG,3.37,4.78,4.42,1.09,5.14,3.08,1,1.71
ACTAGCAGGCCAAGTTTAGGTCACTCAAACAAAG,2.6,3,2.44,0.0394,0.727,3.43,2.59,0.966
CCTATCAGGCCAGGGTCACTCAAGCATTTCGCTT,2.88,3.19,2.62,0.325,3.65,3.19,1.36,1.33
CCGACTGGGGCAAAGGTAACCATACTCAGTACGA,0.873,1.28,0.824,-0.208,1.19,0.563,-0.249,-0.353
AGAATGAGGTTATTAAGATCAGTGAATTGCGGTC,0.636,1.21,0.905,2.02,1.67,2.17,0.753,1.09
ATACTAAGGTGATCGTGAGGTCGTTGATACTAAC,1.76,2.89,1.27,1.35,2.06,3.7,3.46,3.43
TCTCGGAGGACACGAAGGTCTGAGCTTTCCAGAG,0.657,0.331,1.01,0.323,-0.0356,1.12,0.262,-0.384
CGTCCAAGGTCAGAGAGCTCAGTGAATGCCGAGT,3.53,4.54,5.24,2.67,3.25,3.14,1.42,1.5
TCTTGTAGATCAAGAAGGTTAAGAAAGCCTGAGT,0.784,0.407,0.315,0.387,0.863,0.451,-0.553,0.21
ATCGAAAGGTCGAGGTGGGTATAGAGAAAGGGAA,3.07,4.26,4.29,1.35,4.24,2.64,0.668,1.09
GCGACTGGGGAATCAGCAGGTTACCATAACTTAA,0.164,-0.241,-0.452,-0.352,0.0152,0.249,-0.272,-0.345
CCAGACAGGTGAAAGGTAACTGAGTCTGGTACGC,0.792,1.55,0.856,-0.0997,2.19,0.931,-0.381,-0.0816
TCTCGGAGGACACGAAGGTCAGGGCTTTCCAGAG,4.09,3.4,3.91,0.802,2.43,3.13,1.27,1.16
GGAACGAGGGCTAGTTGATAGCAGAGTTTGATGG,-0.317,-0.308,-0.0732,0.278,-0.467,-0.749,-1.03,-0.367
CGTACAAGGTCATAGGAGGTCAGTGAAGACAGAT,5.45,6.72,7.17,4.16,6.75,5.49,3.23,4.19
GGAACGAAGGCAAAGTTGATAGCATCTGTCGACG,-0.905,-0.275,-0.151,-0.157,-0.084,-0.716,-1.21,-1.02

Sequence,PBM binding z-score [1],PBM binding z-score [2],PBM binding z-score [3],PBM binding z-score [4],PBM binding z-score [5],PBM binding z-score [6],PBM binding z-score [7],PBM binding z-score [8]
AGAATGAGGTTATTAGGATCAGGGAATTGCGGTC,1.24,1.4,0.986,2.16,1.9,2.35,1.11,1.87
TCTCGGAGGACACGAAAGGTCAGAGTTCGACATC,5.05,5.04,5.71,1.45,5.12,3.77,1.57,3.65
ATCGAAAGGTCGTTAGGTGAGTATACAGAAAGGC,2.59,3.91,3.44,2.2,3.98,2.51,0.793,1.84
TCATATAGATAAATGCTAGGTGAAAGTCCGATCT,0.00895,0.12,0.317,1.66,0.786,0.626,0.378,0.203
CGTCCAAGGTCAAGGTCAGTGCAAGAGACTCGAA,5.45,6.95,7.95,3.52,6.56,4.21,3.91,3.18
TGAATGAGGTTAAAGATCAGGGGACGTGGCGTCG,1.02,2.29,1.31,1.01,3.57,2.83,0.742,0.974
TGAATGAGGTTATACGATCAGGGAACGTTGCAAA,0.016,1.31,1.01,0.956,2.06,1.8,0.24,0.274
TCATATAGGTAAATGCAAGGTGAAAGTCCGATCT,1.3,1.09,0.776,1.93,1.36,2.64,1.5,0.698
ATCTCTAGGTAAGACTCAGTTGAGTGAAGAACGC,-0.154,0.15,0.0573,0.17,-0.0983,0.492,0.309,0.119
ACAGACAGGGGATGAAGGTAACTCAGGCTATCAT,0.714,0.0982,0.418,0.422,0.188,0.765,0.491,-0.173
AGTATTAGTTGAGACGAGGGCAACCGATAGGTTG,1.37,0.642,0.922,0.464,0.65,2.68,0.356,1.53
TGTATTAGTTGAAGGGCAACCGACGAGTCCGTTT,1.63,0.727,1.06,0.401,0.406,0.237,0.213,1.55
ATCTCTAGGTAAACATAGTTCAGTGAATGCAAAT,1.42,0.884,0.928,-0.105,0.495,1.07,0.425,0.447
ATCTCTAGGTAACAGTTCAGTGAATCCCGAGGAT,0.815,0.757,0.845,0.0711,0.513,0.831,0.517,0.915
GCGACTGGGGCAAAGCAGGTTACCATGAGGTTGG,1.2,0.634,0.674,-0.402,0.455,2.99,-0.00664,-0.385
ATCGAAAGGTCGTGTGGTGAGTATACAGAAAGGC,2.97,4.21,3.83,2.19,4.59,2.39,0.842,2.03
CTACCAAGGTGAACAAGGCCGTTGATTACTATTC,0.956,0.749,0.894,0.53,0.695,2.18,1.08,0.0898
CCGACTGGGGCATAAGGTTACCATTAGCCAGCCC,1.82,1.34,0.904,-0.204,1.08,1.87,1.37,-0.611
TGTTGTAGATCAGCAGGTTAAGAAAGCTGGCCAA,-0.378,-0.266,-0.294,-1.38,-0.118,-0.32,-1.04,-0.583

Sequence,PBM binding z-score [1],PBM binding z-score [2],PBM binding z-score [3],PBM binding z-score [4],PBM binding z-score [5],PBM binding z-score [6],PBM binding z-score [7],PBM binding z-score [8]
TCTGCTAGGTCAGTTGGTCAGCGAACGAGCTGCC,2.57,2.96,3.87,0.527,0.834,1.21,-0.151,-0.461
TTACCAAGGTGAAGGACGTTGATCCCTCTGTAGA,0.644,0.43,0.524,-0.216,0.672,1.66,0.562,-0.106
CGAACTAGGTCATTGACAGGCCAGTGAATAGTAA,2.44,4.45,4.53,1.99,3.06,2.53,0.248,0.674
AGAATGAGGTTATACGTGGATCAGGGAAGAAAGT,1.08,1.69,0.925,1.84,2.1,2.48,1.1,1.21
CTGACTGGGGCAAGGTTACCATAACGCACAGCCA,1.54,1.43,1.43,0.0299,1.28,1.52,0.417,0.129
AGAATGAGGTTACCAAAGATCGGGGAAACGCTTG,0.666,1.91,1.43,1.5,2.5,2.71,0.699,-0.00618
GCTAGCAGGCCATATGGGTCACTCAATGACGGGC,1.78,1.54,1.39,-0.402,1.43,1,-0.658,-0.276
GCTAATTGGTCAGTAAAAGGTCACACACCGGTCG,5.34,5.37,4.52,0.816,5.27,3.88,2.1,2.14
TATACAGGGTCAAAGGCCAGAGGACGAATGTCGA,3.52,5.92,5.44,2.95,7.17,3.5,0.968,2.9
TCGCGTAGGTTAGTCGGGGCATTCAGCCAACATA,0.519,0.0765,-0.112,0.21,-0.0315,1.26,-0.0265,0.208
AGTCAAAGTTTAGGACGAGGTAACGTAAAGCACG,0.774,0.936,1.26,0.5,0.477,2.59,1.51,0.0811
CGAAATAGGTCAGAACAGGACAGTGAAGGATGAT,2.82,3.36,4.15,0.269,2.42,4.13,0.228,0.382
TCTGCTAGGTCAACGATGGACAGCTAATCTGCTA,2.79,3.82,4.71,0.955,2.5,2.86,0.203,-0.736
ACTAGCAGGCCAAGGGTCACGCAAGATTAGTCCG,4.29,5.29,4.8,0.355,5.96,3.38,0.69,1.24
TCTTGTAGATCAACAGGAGGTTAAGCAAGATCGA,0.427,0.916,0.301,0.224,1.01,1.24,-0.612,-0.456
ACTTACGGGCCAACGAGGTTATAGCACGCGTATA,1.08,0.977,0.949,0.889,1.01,1.76,0.399,1.31
CCTTGCAGGCCAGGGTCACTCAAGCATTTCGCTT,2.93,3.21,2.83,0.484,3.43,2.76,1.07,1.18
TGTATTAGTTGATTAGGGCAACCGAAACAGCGGA,0.715,0.692,0.807,-0.317,-0.0234,0.551,0.64,0.784
TTACTAAGGTGAAGGTCGTTGATCCCTCTGTAGA,1.96,1.85,1.21,0.794,2.31,3.16,1.98,1.11
